# The panel holds about 83,000 compounds, 20% with a hit somewhere; the sample as a whole holds those more often.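 For each line, cells grew in 96-well plates with the test compound present at a single concentration for 48 hours.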 Unmarked numbers belong to inactive results. Active and inactive are the calls of the source. Rule for the calls: active = growth percent below 10; inactive = the rest.
# Assays:
# Assay in all cases: NCI-60 one-dose screen, 48 h (100 = growth as untreated, 0 = no growth, -100 = all killed)
# Conditions in all cases: 10 µM unless noted
# [1] = tested on: RPMI-8226 leukemia
# [2] = tested on: OVCAR-8 ovarian
# [3] = tested on: OVCAR-5 ovarian
# [4] = tested on: OVCAR-4 ovarian
# [5] = tested on: SK-OV-3 ovarian
# [6] = tested on: IGROV1 ovarian
# [7] = tested on: OVCAR-3 ovarian
# [8] = tested on: HS 578T breast
# [9] = tested on: NCI/ADR-RES ovarian
# [10] = tested on: T-47D breast
# [11] = tested on: BT-549 breast
# [12] = tested on: MDA-MB-435 melanoma
# [13] = tested on: SW-620 colon
# [14] = tested on: MCF7 breast
# [15] = tested on: HCT-116 colon
# [16] = tested on: HCC-2998 colon
# [17] = tested on: KM12 colon
SMILES,growth [1],growth [2],growth [3],growth [4],growth [5],growth [6],growth [7],growth [8],growth [9],growth [10],growth [11],growth [12],growth [13],growth [14],growth [15],growth [16],growth [17]
NS(=O)(=O)c1ccc(-n2nc(C(=O)N/N=C\c3ccc(F)cc3)cc2-c2ccc(Br)cc2)cc1,94.9%,94.5%,94.9%,87.2%,88.6%,73.6%,82.3%,72.1%,67.8%,69.7%,86.1%,-1.32% (active),62.8%,55.1%,82.8%,86.9%,61.8%
C=CCNc1ccc2c3c(cccc13)C(=O)N(N1C(=O)c3cccc4cccc(c34)C1=O)C2=O,109%,100%,101%,107%,108%,103%,108%,97.2%,101%,96.5%,105%,101%,108%,87.4%,99.6%,107%,105%
COc1ccc(OC)c(/C=C/C(=O)N/N=C/c2ccccc2)c1,54.4%,54.8%,85%,78.2%,60%,38.5%,6.02% (active),66.5%,8.51% (active),39.7%,60.8%,-7.51% (active),28.7%,17.3%,14.2%,66.4%,31%
C#C[C@]1(O)CC[C@H]2[C@@H]3CC=C4c5sc(Nc6cc(F)ccc6F)nc5CC[C@]4(C)[C@H]3CC[C@@]21C,-28.3% (active),18.4%,2.88% (active),23%,-1.09% (active),-33.5% (active),-22.7% (active),-10.8% (active),7.49% (active),-16.6% (active),12.3%,-28.2% (active),-61.1% (active),-23.8% (active),-44.2% (active),-78.8% (active),-41.2% (active)
CCCCN(C)N=Nc1ccc(C(N)=O)cc1,114%,107%,99.2%,107%,121%,89.1%,103%,101%,106%,113%,112%,84.5%,104%,94%,107%,101%,107%
COc1ccc(C(=S)N2CCN(c3cccc(C)c3)CC2)cc1OC,80%,76.6%,93.4%,103%,88.5%,42.4%,41.1%,103%,5.68% (active),76%,59.1%,2.58% (active),36.5%,43.4%,37%,62.5%,43.2%
COc1ccc(-c2cc3c4c(nc5ccccc5c4c2)CC(c2cc(OC)c(OC)c(OC)c2)O3)cc1 (stereo unspecified),25.1%,32%,18.4%,-9.24% (active),20.2%,52.5%,41.9%,13.2%,41.4%,14.1%,64.6%,56.4%,37.9%,61.3%,1.01% (active),43.1%,60.4%
COc1cc(/C=C/C(=O)/C=C/c2cc(OC)c3c(c2OC)OCO3)c(OC)c2c1OCO2,15.7%,2.45% (active),81.8%,32%,78.2%,29.8%,0.304% (active),63.8%,28.3%,31%,31.4%,11.5%,17.8%,19.1%,2.58% (active),107%,37%

# From PubChem BioAssay (NCI)
